Common to all, as to assay: NCI-60 one-dose screen, 48 h (100 = growth as untreated, 0 = no growth, -100 = all killed)
Assay [1] has as its system SR leukemia. The settings on record: 10 µM unless noted.
Assay [2] concerns RPMI-8226 leukemia.
Assay [3] has as its system OVCAR-8 ovarian.
Assay [4] concerns OVCAR-5 ovarian.
Assay [5] has as its system OVCAR-4 ovarian.
Assay [6] has as its system SK-OV-3 ovarian.
For assay [7], the system named is IGROV1 ovarian.
In assay [8] the test system is OVCAR-3 ovarian.
Assay [9] concerns HS 578T breast.
Assay [10] relates to NCI/ADR-RES ovarian.
The subject of assay [11] is T-47D breast.
Assay [12] deals with SW-620 colon.
Assay [13] relates to MCF7 breast.
In assay [14] the test system is HCT-116 colon.
The test system of assay [15] is HCC-2998 colon.
Assay [16] concerns KM12 colon.
Assay [17] has as its system MDA-MB-468 breast. Conditions: 10 µM unless noted.
Assay [18] concerns BT-549 breast.
Assay [19] deals with MDA-MB-435 melanoma.

This is part of a sample that, as a whole, favours compounds with a hit. Of some 83,000 tested, about 20% had one in any assay.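 Interpretation: 100, growth as untreated; towards 0, rising growth inhibition; 0, no net growth; 0 to -100, cell death. Compounds scoring below 10 were considered active.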 Unmarked numbers belong to inactive results. The source made the active and inactive calls.

With `CCN1C(=O)N(CC)C2NNC(Sc3c(C(=O)O)c4ccccc4n(CC(C)C)c3=O)=NC21` (stereo not drawn), the growth is 11.1% in [1]; 8.29% (active) in assay [2] (10 µM unless noted); 11.8% in assay [3] (10 µM unless noted); 24.2% in assay [4] (10 µM unless noted); 67% in [5] (10 µM unless noted); 40.6% in assay [6] (10 µM unless noted). Further, the growth in [7] (10 µM unless noted) is 20%; in assay [8] (10 µM unless noted), 4% (active); in assay [9] (10 µM unless noted) it was -2.68% (active); in [10] (10 µM unless noted) it was -27.6% (active); in assay [11] (10 µM unless noted) it was 72.5%; in assay [12] (10 µM unless noted), 30.5%. The growth is 8.53% (active) in [13] (10 µM unless noted); 9.94% (active) in assay [14] (10 µM unless noted); 18.7% in [15] (10 µM unless noted); 21.4% in assay [16] (10 µM unless noted); 7.22% (active) in assay [17].

Consider `CC(C)(C)OC(=O)N1CCC2(CC1)Oc1ccccc1[C@H]1CC(c3ccc(Br)cc3)=NN12`, for which the growth is 56.2% in assay [2] (10 µM unless noted); 83.3% in [3] (10 µM unless noted); 122% in assay [4] (10 µM unless noted); 65% in assay [5] (10 µM unless noted); 79.1% in assay [6] (10 µM unless noted); 58.7% in assay [7] (10 µM unless noted). Also, the growth is 77.1% in assay [8] (10 µM unless noted); 91.5% in assay [9] (10 µM unless noted); 83.7% in assay [10] (10 µM unless noted); 37.1% in assay [11] (10 µM unless noted); 78.5% in [18] (10 µM unless noted); 81.6% in assay [19] (10 µM unless noted). In addition, the growth in [12] (10 µM unless noted) was 83%; in [13] (10 µM unless noted), 59.9%; in assay [14] (10 µM unless noted) it was 74.1%; in [15] (10 µM unless noted), 85.6%; in assay [16] (10 µM unless noted), 49.9%; in assay [17], 67.7%.

As to `CC/C(=C(/c1ccc(O)cc1)c1ccc(OCCN(C)C(=O)COCCOCCNC(=O)c2ccc3c(c2)CN([C@@H]2CCC(=O)NC2=O)C3=O)cc1)c1ccccc1`, the growth in [2] (1 µM) is 99.6%; in [2] (10 µM), 78.5%; in [3] (1 µM), 102%; in assay [3] (10 µM), 61.1%; in assay [4] (1 µM) it was 96%; in assay [4] (10 µM), 86.8%. Besides, the growth was 103% in [5] (1 µM); 93% in [5] (10 µM); 91.1% in [6] (1 µM); 92.8% in assay [6] (10 µM); 63.1% in [7] (1 µM); 37.6% in assay [7] (10 µM). Moreover, the growth in assay [8] (1 µM) was 99.1%; in assay [8] (10 µM), 95.8%; in [9] (1 µM), 70.9%; in assay [9] (10 µM), 53.9%; in assay [10] (1 µM), 106%; in assay [10] (10 µM) it was 102%. Further, the growth in assay [11] (1 µM) is 28.6%; in [11] (10 µM) it was 33.4%; in [18] (1 µM) it was 5.04% (active); in assay [18] (10 µM) it was 43.1%; in [19] (1 µM), 101%; in assay [19] (10 µM) it was 97%. In addition, the growth in assay [12] (1 µM) is 81.5%; in assay [12] (10 µM), 60.6%; in assay [13] (1 µM), 26.3%; in [13] (10 µM), 18.9%; in [14] (1 µM), 97.9%; in assay [14] (10 µM), 102%. Besides, the growth was 97.6% in assay [15] (1 µM), 82.8% in [15] (10 µM), 98.9% in [16] (1 µM) and 95.5% in assay [16] (10 µM).

In the case of `Cn1cc(-c2cc3nc(-c4c[nH]c5ccccc45)cc(N)n3n2)c2ccccc21`, the growth in assay [1] was 8.18% (active); in [2] (10 µM unless noted), -21.9% (active); in assay [3] (10 µM unless noted), -73.6% (active); in [4] (10 µM unless noted), -39.4% (active); in assay [5] (10 µM unless noted), -39.9% (active); in [6] (10 µM unless noted), 43.2%. Moreover, the growth in [7] (10 µM unless noted) is -77.5% (active); in [8] (10 µM unless noted) it was -76.3% (active); in [9] (10 µM unless noted), -9.04% (active); in [10] (10 µM unless noted) it was -37.8% (active); in assay [11] (10 µM unless noted), -69.4% (active); in [19] (10 µM unless noted), -81.8% (active). The growth in assay [12] (10 µM unless noted) is -77.1% (active); in [13] (10 µM unless noted), -67.4% (active); in [14] (10 µM unless noted), -74.2% (active); in assay [15] (10 µM unless noted), -78.2% (active); in [16] (10 µM unless noted), -33.9% (active); in [17], -53.9% (active).

On to `Fc1cccc(CNc2nc(SCCN3CCOCC3)nc3c2cnn3CC(Cl)c2ccc(Br)cc2)c1` (stereo not drawn), for which the growth is -18.1% (active) in [1]; 2.98% (active) in assay [2] (10 µM unless noted); 32.6% in assay [3] (10 µM unless noted); 59.9% in [4] (10 µM unless noted); 27.3% in assay [5] (10 µM unless noted); 51.3% in assay [6] (10 µM unless noted). In addition, the growth in assay [7] (10 µM unless noted) is 52.2%; in assay [8] (10 µM unless noted), 49.7%; in assay [9] (10 µM unless noted), 19.2%; in assay [10] (10 µM unless noted), 23%; in assay [11] (10 µM unless noted), 1.04% (active); in assay [19] (10 µM unless noted) it was 10.6%. For the same molecule, the growth in [12] (10 µM unless noted) was -38.2% (active); in assay [13] (10 µM unless noted) it was 7.42% (active); in assay [14] (10 µM unless noted) it was 18.4%; in [15] (10 µM unless noted) it was 12.2%; in [16] (10 µM unless noted) it was 8.48% (active); in assay [17], 3.38% (active).

On to `Nc1cc(-c2c[nH]c3ccc(Cl)cc23)nc2cc(-c3c[nH]c4ccccc34)nn12`, for which the growth in [1] was 10.2%; in [2] (10 µM unless noted), 0.472% (active); in assay [3] (10 µM unless noted) it was -4.93% (active); in assay [4] (10 µM unless noted) it was -50.4% (active); in assay [5] (10 µM unless noted), 19.8%; in assay [6] (10 µM unless noted), 5.29% (active). The growth was 2.75% (active) in [7] (10 µM unless noted); -52.7% (active) in [8] (10 µM unless noted); -3.21% (active) in [9] (10 µM unless noted); -3.2% (active) in assay [10] (10 µM unless noted); -5.16% (active) in [11] (10 µM unless noted); -51% (active) in [19] (10 µM unless noted). In addition, the growth in assay [12] (10 µM unless noted) was -79.6% (active); in assay [13] (10 µM unless noted), -68.3% (active); in assay [14] (10 µM unless noted), -83.9% (active); in [15] (10 µM unless noted), -81.2% (active); in [16] (10 µM unless noted) it was -70.5% (active); in assay [17] it was -72.3% (active).

Consider `CC/C(=C(\c1ccc(O)cc1)c1ccc(OCCN(C)C(=O)CCOCCNC(=O)c2ccc3c(c2)CN([C@@H]2CCC(=O)NC2=O)C3=O)cc1)c1ccccc1`, for which the growth is 99.1% in [2] (1 µM); 93.9% in [2] (10 µM); 103% in [3] (1 µM); 77.6% in assay [3] (10 µM); 93.4% in assay [4] (1 µM); 79.5% in assay [4] (10 µM). The growth in assay [5] (1 µM) is 109%; in assay [5] (10 µM), 96.1%; in assay [6] (1 µM), 82.7%; in assay [6] (10 µM), 87.9%; in [7] (1 µM) it was 70.4%; in assay [7] (10 µM) it was 53.6%. In addition, the growth is 93.7% in [8] (1 µM); 105% in assay [8] (10 µM); 75.9% in assay [9] (1 µM); 69.3% in assay [9] (10 µM); 106% in [10] (1 µM); 102% in assay [10] (10 µM). In addition, the growth is 38.3% in [11] (1 µM); 50.4% in [11] (10 µM); 9.93% (active) in assay [18] (1 µM); 39.3% in [18] (10 µM); 100% in assay [19] (1 µM); 95.4% in [19] (10 µM). In addition, the growth in assay [12] (1 µM) was 87%; in assay [12] (10 µM), 83.6%; in assay [13] (1 µM) it was 27.9%; in [13] (10 µM), 24%; in [14] (1 µM) it was 92.7%; in assay [14] (10 µM), 94.8%.

The record behind these values is PubChem BioAssay (NCI).
